Source: PubChem BioAssay
An excerpt weighted towards active compounds, which were near 4.5% of everything screened.
TSHR ag: TSH receptor (human) agonism; Potency, µM (series often up to 57.1 µM), for inactives: at the highest dose activation, most hits filed as activators; 73,000 tested, 0.48% active; P16473; AID 926; HEK293-CNG-TSHR cells (CNG channel as cAMP sensor), membrane potential dye, cAMP; active = well fitted activation curve with a large enough effect in the main read-out, with a control signal flat, not every such curve was filed as active; inconclusive = small, poorly fitted or top-dose-only effect, or a change in a side signal; inactive = no such curve, though single readings can be large or run the other way; % of control where 0% means no effect;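 note: the control signal comes from parental cells without the receptor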
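cAMP rise detected as CNG-channel membrane depolarization by fluorescent dye (emission 590 nm), 30 min after compound, following 60 min dye loading containing 100 uM RO 20-1724 at room temperature. Cells: TSHR/CNG HEK 293, with parental CNG HEK 293 as control.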
Caspase-1 inhib: caspase-1 (human) inhibition, allosteric or competitive; P29466; Caspase-1 enzyme, Ac-WEHD-AFC fluorogenic rate; 75,000 tested, 0.03% active; Potency, µM (doses to about 57.5 µM), without a hit: at the top dose activity change, negative = inhibition, actives largely listed as inhibitors;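 note: plate controls were vehicle for no effect and no substrate for full effect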
Target sequence (P29466 120-297 limits assumed): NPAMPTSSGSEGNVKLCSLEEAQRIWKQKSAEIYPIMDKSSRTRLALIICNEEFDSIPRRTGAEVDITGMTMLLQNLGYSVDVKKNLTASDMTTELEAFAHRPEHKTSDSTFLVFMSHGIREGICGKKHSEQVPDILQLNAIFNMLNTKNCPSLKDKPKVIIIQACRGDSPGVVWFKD
Target sequence (P29466 317-404 limits assumed): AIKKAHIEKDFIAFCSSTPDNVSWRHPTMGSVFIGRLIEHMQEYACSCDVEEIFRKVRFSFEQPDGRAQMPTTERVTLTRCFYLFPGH
HEK293 cAMP ctrl: raises cAMP in parental HEK293 cells, TSHR agonist counter-screen; parental HEK293 CNG cAMP sensor, membrane potential fluorescence; Potency, µM (doses to about 57.1 µM), for inactives: at the top dose activation, usual class: activators; 73,000 tested, 2.5% active; AID 938; note: % of control where 0% means no effect; nearly all actives have a fitted effect of over 55% in size
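Parental HEK 293 cells stably expressing a cAMP-gated CNG channel were loaded with membrane potential dye containing 100 uM RO 20-1724 for 60 min. Compound added for 30 min; depolarization read as fluorescence intensity at 590 nm.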
GBA activity: modulators of human glucocerebrosidase; 48,000 tested, 1.1% active; Potency, µM; P04062; purified enzyme, resorufin glucoside fluorescence (screen aimed at inhibitors), 20 min; AID 360; in the data active = potency below about 15 µM; inconclusive = mostly about 16 µM to 33 µM;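 note: the screen sought inhibitors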
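Wild-type enzyme at 0.2 nM final in 50mM citric acid/KH2PO4, 10mM sodium taurocholate, 0.01% tween-20, pH 5.9, with resorufin beta-D-glucopyranoside at 30 uM final. Compounds titrated, 20 min at RT, red fluorescence read; AC50 from titration.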
ERK AVP block: inhibitors of vasopressin-stimulated ERK signaling pathway; AID 995; HEK293-V1b, vasopressin-stimulated pERK AlphaScreen; Potency, µM (top dose mostly 57.5 µM), inactives show at the highest dose activity, negative = inhibition, hits mostly inhibitors; 72,000 tested, 0.99% active; note: % is set by controls: 0 for no effect and ±100 for the full control effect; nearly all actives have a fitted effect of over 55% in size
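qHTS, compounds titrated on V1b-expressing HEK293 cells. Preincubation 30 min at 37C, vasopressin 25 nM for 5 min, lysis 10 min, bead incubation 5 hr at room temperature.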
Caspase-7 inhib: allosteric or competitive inhibitors of human caspase-7 | Potency, µM (highest dose often 57.5 µM), for inactives: top-dose activity change, negative = inhibition, most hits filed as inhibitors | recombinant caspase-7, Ac-DEVD-AFC fluorescence rate | P55210 | 75,000 tested, 0.02% active; active = well fitted inhibition curve with a large enough effect in the main read-out, with a control signal flat, not every such curve was filed as active; inconclusive = small, poorly fitted or top-dose-only effect, or a change in a side signal; note: % of control where 0% means no effect
Target sequence (P55210 24-198 limits assumed): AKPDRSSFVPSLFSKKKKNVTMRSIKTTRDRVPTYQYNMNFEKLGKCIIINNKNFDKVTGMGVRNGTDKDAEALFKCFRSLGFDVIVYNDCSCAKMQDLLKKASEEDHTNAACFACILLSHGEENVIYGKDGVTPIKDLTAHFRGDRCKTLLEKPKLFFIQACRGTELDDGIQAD
Target sequence (P55210 207-303 limits assumed): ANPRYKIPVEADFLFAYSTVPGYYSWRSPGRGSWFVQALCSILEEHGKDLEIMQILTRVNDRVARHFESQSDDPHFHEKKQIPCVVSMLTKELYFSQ
Numbers without * were called inactive; i = inactive; ? = inconclusive; . = not tested or not shown; [ ] = remark or other dose. Unless noted, calls come from the whole dose curve; as a rule, active = well fitted curve in the direction sought with a large enough effect; inconclusive = small, poorly fitted or top-dose-only effect, or another doubt; inactive = no such curve, though single readings can be large; an effect the other way counts as inactive or inconclusive. Potency is the fitted concentration of half-maximal effect.

SMILES	TSHR ag	Caspase-1 inhib	HEK293 cAMP ctrl	GBA activity	ERK AVP block	Caspase-7 inhib
COc1cccc(Oc2cn[nH]c2-c2ccc(O)cc2O)c1	?	-2%	1µM*	>77	-26%	-1%
c1ccc(-c2nnc3sc(-c4ccncc4)nn23)cc1	-1%	0%	-6%	>77	?	-1%
CC1CCC2(OC1)OC1CC3C4CCC5CC(O)CCC5(C)C4=CCC3(C)C1C2C (stereo not given)	.	-4%	.	.	9%	1%
CCCc1c(C)c2cccc(C)c2[nH]c1=O	?	0%	?	.	-27%	-1%
COc1ccccc1CN(Cc1cc2cc(C)ccc2[nH]c1=O)Cc1nnnn1Cc1ccco1	?	?	20µM*	>77	-21%	-27%
CCCCCCCC#Cc1ccccc1/C=N/S(=O)C(C)(C)C (stereo not given)	.	-1%[11.5 µM]	21%[11.4 µM]	.	-2%[11.5 µM]	0%[11.5 µM]
COc1cccc2c(=O)n(CC(=O)NC3CCCC3)ccc12	1.3µM*	0%	1%	.	.	4%
N=C(N)SCCON1C(=O)c2ccccc2C1=O	-2%[11.4 µM]	0%[11.5 µM]	2%[11.4 µM]	.	1%[11.5 µM]	-4%[11.5 µM]
CCCCC(CC)CNCC(CC)CCCC (stereo not given)	?	1%	5%	.	20%	1%
O=C(Nc1ccc(N2CCOCC2)c(Cl)c1)C1CCCCC1	?	-2%	25µM*	.	3%	1%
CN1CCN(Cc2c(O)ccc3occ(C(=O)c4ccccc4)c23)CC1	14%	-5%	24%	.	14%	1%
CCCCOn1c(C)c(C(=O)OCC)c2c3no[n+]([O-])c3ccc21	18%	2%	7%	?	21%	2%
CNc1ncnc2ccc(-c3ccccc3CN(C)C)cc12	11%	-3%	6%	.	-25%	-7%
CN(C)c1cc(NC(=O)CN2CCOCC2)c2ccccc2n1	?	-1%	20µM*	.	10%	-2%
Cc1cccc(OCCCC(=O)Nc2ccc(N3CCOCC3)cc2)c1	3.2µM*	-4%	13%[11.4 µM]	.	3%	-1%
Cc1ccccc1CS(=O)(=O)Cc1ccc(C(=O)NCCCN2CCCC2=O)o1	?	-1%	4µM*	>77	1%	-1%
CS(=O)(=O)N1CCN(c2ccccc2NC(=O)c2cccs2)CC1	?	-1%	?	>77	-13%	0%
Cc1cccc2cc(C#N)c(SCC(=O)N3CCC(C)CC3)nc12	?	-9%	25µM*	>77	-11%	-6%
COc1ccc(-c2nc(C#N)c(NCCN(C)C)o2)cc1	-4%	3%	-2%	.	-8%	-1%
CC(C)(C)n1nnnc1CN(Cc1ccco1)Cc1cc2cc3c(cc2[nH]c1=O)OCO3	-1%	-1%	-10%	>77	1%	0%
Cn1cccc1-c1nc2ccccc2n1Cc1ccccc1	?	-2%	32µM*	>77	-30%	-2%
CCc1c2c(nc3ccc(OC)cc13)COC2	25%	4%	11%	.	-16%	-4%
COc1ccc2nc3c(cc2c1)Cc1ccccc1-3	?	-4%	25µM*	.	32µM*	-7%
COc1ccccc1-c1cc(C(=O)N2CCN(c3ccccc3OC)CC2)no1	-3%[11.4 µM]	-1%	-3%	>77	0%	-4%
C[C@@H](C(=O)O)c1ccc(C(=O)c2cccs2)cc1	-4%[25.6 µM]	2%[25.7 µM]	1%[25.6 µM]	.	0%[25.7 µM]	2%[25.7 µM]
SMILES	TSHR ag	Caspase-1 inhib	HEK293 cAMP ctrl	GBA activity	ERK AVP block	Caspase-7 inhib
O=C(NCc1cccc2ccccc12)[C@H]1C[C@@H]1[C@H](NP(=O)(c1ccccc1)c1ccccc1)c1ccccc1	?	5%	?	.	-23%	3%
N#C/C(=C(/N)Sc1ccc(N)cc1)c1ccccc1C(F)(F)F	25%	1%	-1%	.	0.32µM*	-6%
O=C(CN(Cc1cccs1)C(=O)CN1C(=O)COc2ccccc21)NCc1ccco1	?	3%	16µM*	>77	-7%	-1%
Cc1cc(C)n(-c2nc(NCC3CCCO3)c3c4c(sc3n2)COC(C)(C)C4)n1 (stereo not given)	?	-5%	25µM*	>77	?	-4%
CCC(C)(C)n1nnnc1CN(Cc1ccc(Cl)cc1)Cc1ccco1	?	-3%	10µM*	i	-2%	-3%
CC(=O)Nc1ccccc1-c1ccc(C)o1	1%	-4%	3%	>77	-5%	-6%
N#CC1=C(N)Oc2n[nH]c(-c3cccs3)c2C1c1ccoc1 (stereo not given)	10%	-1%	20%	>77	?	0%
O=C(O)c1ccccc1NS(=O)(=O)c1ccccc1F	2%	-2%	12%	.	.	-1%
COc1ccc(-c2nc(C#N)c(NCc3ccc(F)cc3)o2)cc1OC	8%	-4%	-4%	>77	25µM*	-2%
c1ccc(C2=Nn3c(nnc3-c3n[nH]c4c3CCC4)SC2)cc1	13%	-1%	19%	.	?	0%
CCCC[C@H]1C[C@@H]1[C@@H]1N(P(=O)(c2ccccc2)c2ccccc2)[C@](CO)(c2ccccc2)CC12CC2	?	-4%	?	.	-21%	-3%
N#Cc1ccc(OC(=O)c2ccc(N=C(N)N)cc2)cc1	2%[11.4 µM]	1%[11.5 µM]	8%[11.4 µM]	.	0%[11.5 µM]	1%[11.5 µM]
CC1CN(S(=O)(=O)c2ccc(NC(=O)c3cc(-c4ccccc4O)n[nH]3)cc2)CC(C)O1 (stereo not given)	-1%	-3%	2%	7.6*	?	-4%
CC(c1ccco1)N(C(=O)COc1ccc(Cl)cc1)c1ccccn1 (stereo not given)	13%	0%	10%	>77	-13%	-2%
O=C(Nc1ccc(CN2CCOCC2)cc1)c1ccc(-c2ccc(Br)cc2)o1	?	-4%	25µM*	.	32µM*	0%
COc1ccc(N=c2oc3c(OC)cccc3cc2C(=O)NCc2ccco2)c(OC)c1	?	-2%	?	2.1*	-15%	-1%
CCc1nnc(NC(=O)C2CCN(S(=O)(=O)Cc3ccccc3)CC2)s1	1%	-3%	-2%	4.3*	-11%	0%
O=C(NC1CCCC1)C(c1cccs1)N(CC1CCCO1)C(=O)Cc1cccs1 (stereo not given)	?	0%	0.32µM*	>77	4%	7%
CCOC(=O)c1cccc(NC(=O)c2cc3sccc3n2C)c1	?	-1%	10µM*	>15	20%	-1%
COc1ccccc1-c1nnc(SCC(=O)NC2CCCCC2)o1	7%	-4%	2%	.	-7%	-1%
O=S(=O)(NC1CCCC1)c1ccc(S(=O)(=O)N2CCCN(Cc3ccccc3)C2)cc1	23%	-4%	26%	15*	27%	-3%
